H9c2 protect – cardioprotection against H2O2-induced cell death, primary screen, uHTS, H9c2 cells, ATPLite luminescence; protection from H2O2 cell death, % at 20 µM; 360,000 compounds, 0.63% hits; H9c2 cardiomyocytes, H2O2 injury protection, 2 h; AID 588492, 2011;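 active = compounds giving at least 50% protection of heart cells from peroxide-induced death in the single-dose screen, raw or plate-pattern-corrected value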;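 note: 0% = DMSO wells with peroxide and 100% = DMSO wells without peroxide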
COUP-TFII inh – NR2F2 transcriptional activity inhibitors, primary screen, cell-based, luciferase reporter, HEK293T, luminescence | HEK293T NGFI-A luciferase reporter | COUP transcription factor 2 (Homo sapiens), P24468 | AID 686940, 2013 | 370,000 compounds, 0.7% hits | inhibition, % at 8.6 µM;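 active = inhibition above a per-plate cutoff, mean inhibition of test wells between control levels plus 3 SD, cut at about 38% in these data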;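 note: cells cotransfected with COUP-TFII expression vector driving the NGFI-A reporter; 0% = median of COUP-TF2 test wells and 100% = reporter-only cells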
Target sequence (P24468 whole entry, looked up): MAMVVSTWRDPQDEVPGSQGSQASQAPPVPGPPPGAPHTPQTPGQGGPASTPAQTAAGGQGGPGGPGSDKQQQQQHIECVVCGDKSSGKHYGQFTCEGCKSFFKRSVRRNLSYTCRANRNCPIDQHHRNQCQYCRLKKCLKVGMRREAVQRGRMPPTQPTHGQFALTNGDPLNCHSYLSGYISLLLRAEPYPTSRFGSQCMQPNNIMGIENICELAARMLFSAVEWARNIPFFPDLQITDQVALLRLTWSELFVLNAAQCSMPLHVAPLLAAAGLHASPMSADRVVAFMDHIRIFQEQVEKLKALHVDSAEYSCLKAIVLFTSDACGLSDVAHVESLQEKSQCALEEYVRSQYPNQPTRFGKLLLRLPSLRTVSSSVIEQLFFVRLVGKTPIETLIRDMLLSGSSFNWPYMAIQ
697 NFkB inh – inhibitors of PMA/ionomycin-induced NF-kB reporter, 697 cells, primary screen, B-cell NF-kB inhibitor project, cell-based, luminescence, uHTS; 697 B-cell NF-kB luciferase reporter, 16 h; 330,000 compounds, 0.33% hits; inhibition, % at 4 µM; in the data active = inhibition above about 35%
Jurkat NFkB inh – inhibitors of induced NF-kB luciferase reporter, primary screen, TCR NF-kB activation inhibitor project, cell-based, luminescence, uHTS | Jurkat, PMA/ionomycin-induced NF-kB luciferase reporter | inhibition, % at 4 µM | 330,000 compounds, 0.53% hits | AID 435003, 2010; in the data active = inhibition above about 50%
TAG inh – inhibitors of triacylglycerol accumulation, primary screen, cell-based, uHTS, fluorescence, H9c2 | 230,000 compounds, 0.66% hits | H9c2 cells, Nile Red lipid (TAG) fluorescence; cells loaded with 200 µM oleic acid | AID 651582, 2012 | inhibition, % at 12.5 µM;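 active = pattern-corrected inhibition of lipid staining of at least 50% with the nuclear-stain viability signal not falling by more than 50%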;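 note: 0% = DMSO wells and 100% = triacsin C control wells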
Gli-Sufu block – Gli-Sufu pathway antagonists, primary screen, luciferase luminescence, Sufu-KO-LIGHT cells, uHTS; inhibition, % at 5 µM; Sufu-KO-LIGHT fibroblasts, Gli luciferase reporter luminescence; 340,000 compounds, 0.74% hits; AID 588413, 2011;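 active = inhibition above about 55%, limit read from the data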;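 note: 0% = DMSO-treated cells and 100% = wells with medium but no cells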
697 NFkB conf – PMA/ionomycin-induced NF-kB reporter inhibitors, 697 retest, confirmation, B-cell NF-kB inhibitor project, cell-based, luminescence, single concentration. shares compounds with 697 NFkB inh. 697 B-cell NF-kB luciferase, 16 h. inhibition, % at 4 µM. 2,000 compounds, 35% hits. AID 449746, 2010; in the data active = inhibition mostly above about 28%, no sharp cut-off; inactive = mostly below about 22%
* marks the source's active call; other numbers are inactive results; i = inactive; · = no result given. Only some compounds are listed: those with a hit (about 2.6% of all), similar ones and a draw of the others.

SMILES | H9c2 protect | COUP-TFII inh | 697 NFkB inh | Jurkat NFkB inh | TAG inh | Gli-Sufu block | 697 NFkB conf
CCc1ccc(N(CC(=O)NCc2ccc(OC)cc2)C(=O)CCC(=O)Nc2ccccn2)cc1 | 4.2 | -12.5 | -2.9 | 7.3 | · | 8.2 | ·
C/C(=N\Nc1ccc(C(=O)O)cc1)c1ccc(Br)cc1 | -2.3 | -46.1 | -345.3 | -56.3 | -8.1 | -14.9 | -300.5
COc1cccc(C(=O)OCC(=O)NC23CC4CC(CC(C4)C2)C3)c1 | -1.8 | 0.3 | 32.5 | 8.3 | -6.4 | 7.0 | ·
CCOC(=O)N1C(=O)C[C@](Sc2ccc(OC)cc2)(C(=O)N2CCOCC2)[C@H]1c1ccc(OC)cc1 | · | -5.0 | · | · | · | · | ·
CS(=O)(=O)N1c2ccccc2C[C@H]1Cc1cc2ccccc2o1 | · | 9.6 | · | · | · | · | ·
CCn1c(CN2CCN(c3ccc(Cl)cc3)CC2)nc2ccccc21 | -3.4 | 9.8 | 45.8* | 13.1 | · | 5.8 | 51.1*
c1ccc(-c2cnc(-c3ccccc3)nc2)cc1 | -10.7 | -26.4 | -295.5 | -133.8 | · | -56.2 | -319.4
CC(COc1cccc(C#N)c1)CN1CCC(C(O)(c2ccccc2)c2ccccc2)CC1 (stereo not drawn) | · | 0.3 | · | · | · | · | ·
COc1ccc(C(=O)N/N=C/c2cc3ccccc3[nH]c2=S)cc1 | 11.3 | -7.3 | 36.2* | 16.0 | -48.5 | 4.7 | 1.5
CC(=O)Nc1ccc(NC(=O)c2csc([C@@H]3C[C@H](O)[C@@H](CO)O3)n2)cc1 | 22.1 | -4.7 | · | · | 2.3 | · | ·
COc1cc(-c2nc(S(=O)(=O)c3ccc(C)cc3)c(N3CCOCC3)o2)cc(OC)c1OC | -0.4 | 1.4 | 42.0* | 3.0 | 10.1 | -10.3 | 19.8
COc1ccc(-c2nc(CSCC(=O)NCc3ccco3)c(C)o2)cc1 | -4.8 | · | 37.8* | 29.4 | -25.9 | 39.5 | 43.2*
O=c1cc(Nc2ccc3c(c2)OCCO3)[nH]c(=O)n1C1CCCCC1 | 6.2 | -5.0 | 23.0 | 42.7 | · | -21.4 | ·
CC(C)(C)C(=O)OC12CCCN(C1)/C(=C/c1ccccc1)C2 (stereo not drawn) | · | -5.6 | · | · | · | · | ·
COc1cc2c(cc1C1NC(=S)NC(C)=C1C(N)=O)CCCC2 (stereo not drawn) | -5.0 | -62.7 | 42.6* | -22.0 | 33.2 | 41.6 | 0.9
COc1ccc(-c2cc(NC(=O)Cc3c[nH]c4ccccc34)ccc2Nc2cccnc2)cc1F | · | -5.1 | · | · | · | · | ·
COc1ccc(-n2c(SCC(=O)Nc3ccc4cn[nH]c4c3)nnc2-c2ccccc2)cc1 | · | 0.3 | · | · | · | · | ·
COc1ccc(C2C(C#N)=C(N)Oc3cc(N)ccc32)cc1 (stereo not drawn) | -0.6 | 11.6 | -13.3 | -1.2 | · | -11.2 | ·
O=C(NCCS(=O)(=O)N1CCN(c2cccc(Cl)c2)CC1)c1ccco1 | 0.5 | 14.4 | 35.5* | -7.6 | -12.1 | 6.0 | -10.2
CSc1ccc(-c2nc(CSCC(=O)NC3CC3)c(C)o2)cc1 | -1.4 | -16.9 | 89.6* | -1.8 | · | 70.3* | 48.9*
COC(=O)[C@]12C[C@H](CC(=O)NCc3cccs3)C(=O)N(Cc3cccc4ccccc34)C1=C[C@H](C1CCCC1)O[C@@H]2C | · | 5.2 | · | · | · | · | ·
COC(=O)CSc1nnc(-c2ccc(NS(=O)(=O)c3c(C(C)C)cc(C(C)C)cc3C(C)C)cc2)o1 | · | 3.9 | · | · | · | · | ·
CCN(CC)C(=O)c1cccc(NC(=O)CCc2nc3sc4c(c3c(=O)[nH]2)CCCC4)c1 | 1.5 | 1.4 | 13.6 | 9.2 | 9.7 | 3.0 | ·
COc1ccc(C(=O)Nc2ccccc2C(=O)NCc2ccco2)cc1OC | 16.8 | 10.1 | 37.1* | 13.4 | · | -8.5 | 31.2*
COC(=O)C1Cc2c([nH]c3ccccc23)C2CCC(=O)N12 (stereo not drawn) | 1.2 | -2.4 | · | · | -5.8 | · | ·
SMILES | H9c2 protect | COUP-TFII inh | 697 NFkB inh | Jurkat NFkB inh | TAG inh | Gli-Sufu block | 697 NFkB conf
COc1ccc(NC(=O)c2cc(-c3ccccn3)nc3ccccc23)cc1S(=O)(=O)N(C)C | 89.2* | -3.4 | 39.2* | 18.2 | 23.5 | 0.7 | 46.2*
COc1ccc(C(=O)Nc2cc3c(cc2N2CCCCC2)n(C)c(=O)n3C)cc1OC | 29.9 | -35.5 | 28.8 | -18.4 | · | 26.1 | ·
COC(=O)[C@]12C[C@H](CC(=O)NCc3ccc(C)o3)C(=O)N(CCC3=CCCCC3)C1=C[C@H](C(C)C)O[C@@H]2C1CC1 | · | 10.3 | · | · | · | · | ·
O=C(N/N=C/c1cccnc1)c1cc(-c2ccccc2OCc2ccccc2)n[nH]1 | 39.2 | -27.2 | 35.0* | 21.7 | -15.6 | 11.5 | 25.9*
Cc1ccc(CNC(=O)CN(c2ccc(C)cc2)S(=O)(=O)c2c(C)nn(C)c2C)cc1 | -3.5 | -12.2 | 5.0 | 4.3 | · | 11.1 | ·
O=[N+]([O-])c1ccc(O)c(-c2cc(C(F)(F)F)nc(-c3ccccc3)n2)c1 | -21.4 | 2.8 | i | 44.6 | · | 87.9* | -459.8
Cc1nn(C)c(C)c1CN(C)S(=O)(=O)c1ccc(F)cc1 | -14.6 | 22.0 | -14.5 | 15.2 | -6.9 | 2.7 | ·
COc1ccc(NC(=O)CSc2nnc(-c3n[nH]c4c3CCC4)n2N)cc1OC | · | 9.5 | · | · | · | · | ·
N#CCC[C@H]1CC[C@]2(CCCN(C(=O)c3ccccc3)C2)O1 | · | -3.4 | · | · | · | · | ·
CC(=NNC(=O)CSc1nnc(-c2ccc(C(C)(C)C)cc2)n1-c1ccccc1)c1cccc2ccccc12 | · | 18.0 | · | · | · | · | ·
COC(=O)C1CN(Cc2ccc(OC)cc2)CCS(=O)(=O)N1Cc1ccc(Cl)cc1 (stereo not drawn) | · | 10.4 | · | · | · | · | ·
CCn1c(O)c(/C=N/N=C/c2ccc(OC)cc2)c2cc(C3=NNC(=O)CC3)ccc21 | -0.6 | 14.4 | 9.7 | 9.4 | -2.5 | 0.6 | ·
C[C@@H](NC(=O)C[C@H]1CC[C@H]2[C@@H](COc3ccc(NC(=O)Nc4ccccc4)cc3C(=O)N2C)O1)c1ccccc1 | · | 14.2 | · | · | · | · | ·
Cc1ccc(-c2nsc3c(N4CCC(C(N)=O)CC4)ncnc23)cc1 | -10.1 | -27.9 | 77.6* | -91.5 | -8.7 | -0.6 | 53.3*
Cc1ccn2c(c1)nc(=S)n2C(=O)c1ccccc1 | -18.2 | -11.1 | i | -119.3 | · | -48.4 | -405.2
O=C(O)CCSCC(=O)Nc1c(C(=O)C2CC2)oc2ccccc12 | 6.4 | -0.7 | 6.9 | 0.2 | 8.7 | 0.8 | ·
S=c1nc(-c2ccc(Br)cc2)oc2c1CCCC2 | -6.7 | -1.8 | -102.7 | -61.9 | 15.8 | -12.2 | ·
O=C(Nc1cccc([N+](=O)[O-])c1)OCc1ccc2c(c1)OCO2 | · | -24.6 | · | · | · | · | ·
O=C(CSc1nnc(-c2ccccc2)n1-c1ccc(Cl)cc1)Nc1ccccc1-c1ccccc1 | · | -12.0 | · | · | · | · | ·
Cc1cc(O)cc(=O)n1-c1cccc([N+](=O)[O-])c1 | · | 10.3 | · | · | · | · | ·
CC(C)(C)NC(=O)N1CCN(c2nc(-c3ccccc3)ns2)CC1 | -6.2 | -14.1 | -72.7 | -31.9 | -21.3 | -48.8 | ·

From PubChem BioAssay
